Results: ChEMBL document CHEMBL3988442, “University of Dundee, Small-Polar-MMV Screening Library” (2021)
In all, about 48,000 compounds went through this assay and about 13,000 (27%) showed an effect of 50% or more. The list shows a part of the results.

test system: Wolbachia pipientis; assay: Anti-Wolbachia Cell-Based Screen; assay type: functional; design: scale not given: in the data most compounds retested in dose-response had high values; settings: 5 µM

In order of rising “Percent Effect” value:
1. Cc1nc(C)c(CC(=O)N2CCN(CC(C)C)CC2)c(=O)[nH]1  -15.6%
2. CCN(CCN1CCCCCC1)C(=O)COc1cccnc1  -15.49%
3. CN(C)C(=O)N1CCCC2(CCN(Cc3ccncc3)C2)C1 (configuration not stated)  -11.09%
4. Cn1cnc(S(=O)(=O)N2C[C@H]3CN(Cc4cccnc4)C[C@H]3C2)c1.O=C(O)C(F)(F)F.O=C(O)C(F)(F)F.O=C(O)C(F)(F)F  -11.02%
5. Cc1cc(CN2C[C@@H]3COC[C@]3(CNC(=O)c3ccco3)C2)no1.O=C(O)C(F)(F)F  -9.998%
6. CCS(=O)(=O)NC[C@]12COC[C@H]1CN(Cc1cccnc1)C2.O=C(O)C(F)(F)F.O=C(O)C(F)(F)F  -8.022%
7. Cc1nc(CC(=O)N2CCN(CCOc3ccccc3)CC2)cs1  -7.543%
8. CC(=O)N1CCOCC2(CN(Cc3ccccn3)CCO2)C1.O=C(O)C(F)(F)F.O=C(O)C(F)(F)F (configuration not stated)  -7.165%
9. CC(C)c1cc(N2CCC3(CCN(C)C3)C2)ncn1 (configuration not stated)  -5.942%
10. CC[C@H]1CN2CC[C@H]1C[C@@H]2CNC(=O)NC1CCCCC1  -4.604%
11. CCS(=O)(=O)NC[C@]12COC[C@H]1CN(Cc1ccncc1)C2.O=C(O)C(F)(F)F.O=C(O)C(F)(F)F  -4.372%
12. Cn1ccnc1CN1CCC2(CC(=O)N(c3ccccn3)C2)C1.O=C(O)C(F)(F)F.O=C(O)C(F)(F)F (configuration not stated)  -3.39%
13. CCCN1CCN(C(=O)Cc2cccnc2)[C@H]2CS(=O)(=O)C[C@H]21  0.3719%
14. O=C(NC1CC(F)(F)C1)[C@]12COC[C@H]1CN(Cc1cccnc1)C2.O=C(O)C(F)(F)F.O=C(O)C(F)(F)F  1.025%
15. Cc1cc(CN2C[C@H]3CCC[C@@]3(COCC3CCOCC3)C2)no1.O=C(O)C(F)(F)F  1.109%
16. CNC(=O)[C@H]1C[C@@H]2CN(C(=O)c3ccncc3F)C[C@@H]2N1C  2.311%
17. CN1CCN(C(=O)Cc2ccc(S(=O)(=O)C(F)F)cc2)CC1  3.1%
18. O=C(O)C(F)(F)F.O=C(O)C(F)(F)F.c1ccc(CN2C[C@H]3CCC[C@@]3(COCC3CCOCC3)C2)nc1  5.827%
19. C[C@@H]1CN(C2CCOC2)C[C@]12CCN(c1cccnc1)C2=O.O=C(O)C(F)(F)F.O=C(O)C(F)(F)F (some centres not stated)  8.884%
20. O=C(O)C(F)(F)F.O=C(O)C(F)(F)F.O=C1CC2(CCN(Cc3ccncc3)C2)CN1c1cccc(F)c1 (configuration not stated)  10.56%
21. COc1ncccc1CN1C[C@@H]2COC[C@]2(COCC2CC2)C1.O=C(O)C(F)(F)F.O=C(O)C(F)(F)F  12.64%
22. C[C@@H]1CN(C2CCOCC2)C[C@]12CCN(c1cccnc1)C2=O.O=C(O)C(F)(F)F.O=C(O)C(F)(F)F  17.85%
23. CCN1CCc2[nH]cnc2C12CCN(c1ccc(Cl)cn1)CC2  20.82%
24. O=C(O)C(F)(F)F.O=C(O)C(F)(F)F.c1cncc(OC[C@@]23CCC[C@@H]2CN(C2CCOCC2)C3)c1  96.07%
25. O=C(NC[C@]12COC[C@H]1CN(Cc1cccnc1)C2)C1CCC1.O=C(O)C(F)(F)F.O=C(O)C(F)(F)F  96.22%
26. Cc1ccc(-c2ccnc3cc(CC(=O)N4CCN(C)CC4)nn23)cc1  99.35%
27. Cn1cnc(S(=O)(=O)N2CC3(CCN(Cc4ccncc4)C3)C2)c1.O=C(O)C(F)(F)F.O=C(O)C(F)(F)F.O=C(O)C(F)(F)F  100.9%
28. CN1CCc2nc3c(c(N)c2C1)CCCN3C  105.5%
29. CCN1CC2(CC1=O)CN(Cc1ccccn1)CCN(C(C)=O)C2.O=C(O)C(F)(F)F.O=C(O)C(F)(F)F (configuration not stated)  108.4%
30. O=C(O)C(F)(F)F.O=C(O)C(F)(F)F.c1cncc(OC[C@@]23CCC[C@@H]2CN(CC2CCOCC2)C3)c1  108.6%
31. O=C(O)C(F)(F)F.O=C(O)C(F)(F)F.c1cncc(OC[C@]23COC[C@H]2CN(C2CCOCC2)C3)c1  108.8%
32. CC(=O)N1CCN(Cc2ccncc2)CC2(CC(=O)N(C)C2)C1.O=C(O)C(F)(F)F.O=C(O)C(F)(F)F (configuration not stated)  112.8%
